About 83,000 compounds went through this panel and 20% of them were active in at least one assay; those are over-represented in the sample as a whole.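 Step 1: grow cells in 96-well plates. Step 2: add test compound at a single concentration. Step 3: incubate 48 h. Step 4: record percent growth.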 Unmarked numbers belong to inactive results. Active and inactive are the calls of the source. Rule for the calls: active = growth percent below 10; inactive = the rest.
What was measured:
Test in all cases: NCI-60 one-dose screen, 48 h (100 = growth as untreated, 0 = no growth, -100 = all killed)
Settings in all cases: 10 µM unless noted
[1] = system: SK-MEL-2 melanoma
[2] = system: EKVX NSCLC
[3] = system: SN12C renal
[4] = system: UO-31 renal
[5] = system: TK-10 renal
[6] = system: ACHN renal
[7] = system: A498 renal
[8] = system: CCRF-CEM leukemia
[9] = system: MOLT-4 leukemia
[10] = system: SR leukemia
[11] = system: RPMI-8226 leukemia
[12] = system: OVCAR-8 ovarian
[13] = system: OVCAR-5 ovarian
[14] = system: OVCAR-4 ovarian
[15] = system: SK-OV-3 ovarian
[16] = system: IGROV1 ovarian
[17] = system: OVCAR-3 ovarian
[18] = system: HS 578T breast
[19] = system: NCI/ADR-RES ovarian
[20] = system: CAKI-1 renal

SMILES: CCC(CC)N1C(=O)/C(=c2\sc3n(c2=O)NC2C(N=3)N(CC)C(=O)N2CC)c2ccccc21 (stereo not drawn)
- growth [1]: 101%
- growth [2]: 59.6%
- growth [3]: 56%
- growth [4]: 54.4%
- growth [5]: 127%
- growth [6]: 50.4%
- growth [7]: 52.3%
- growth [8]: 55.3%
- growth [9]: 59.8%
- growth [10]: 54.5%
- growth [11]: 64.7%
- growth [12]: 81.6%
- growth [13]: 57.3%
- growth [14]: 63.6%
- growth [15]: 95.7%
- growth [16]: 44.7%
- growth [17]: 31.5%
- growth [18]: 73.1%
- growth [19]: 26.3%

SMILES: CCCn1cnc2c(c1=N)C(c1ccc(OC)cc1)c1sc3c(C)cccc3c1O2 (stereo not drawn)
- growth [1]: 36.9%
- growth [2]: 40.9%
- growth [3]: 19%
- growth [4]: 27.2%
- growth [5]: 94.2%
- growth [6]: 31.8%
- growth [7]: -21.4% (active)
- growth [8]: 3.52% (active)
- growth [9]: 17%
- growth [10]: 27%
- growth [11]: -3.63% (active)
- growth [12]: 23.9%
- growth [13]: 32.4%
- growth [14]: 75.3%
- growth [15]: 49%
- growth [16]: 18.4%
- growth [17]: 7.94% (active)
- growth [18]: 10.5%
- growth [19]: 7.35% (active)

SMILES: N#Cc1cnc2ccc(-c3cnc(N)nc3)cc2c1N1CCc2cc(F)c(Cl)cc21
- growth [1]: -32.5% (active)
- growth [2]: -7.03% (active)
- growth [3]: 15%
- growth [4]: -6.05% (active)
- growth [5]: -20.5% (active)
- growth [6]: 7.59% (active)
- growth [20]: 5.2% (active)
- growth [8]: 5.74% (active)
- growth [9]: 0.22% (active)
- growth [10]: 8.58% (active)
- growth [11]: -16.9% (active)
- growth [12]: 12%
- growth [13]: 19.8%
- growth [14]: 12.3%
- growth [15]: 0.148% (active)
- growth [16]: -44.6% (active)
- growth [17]: 8.88% (active)
- growth [18]: -22.5% (active)
- growth [19]: 6.22% (active)

SMILES: NC(N)=Nc1ccc(Oc2cccc(NC(N)=Nc3ccc(Cl)c(C(F)(F)F)c3)c2)cc1
- growth [1]: 83%
- growth [2]: 64.4%
- growth [3]: 31%
- growth [4]: 87%
- growth [5]: 74%
- growth [6]: 87.8%
- growth [7]: 54%
- growth [8]: 61.8%
- growth [9]: 51.9%
- growth [10]: 7.43% (active)
- growth [11]: 41.4%
- growth [12]: 66.8%
- growth [13]: 48.1%
- growth [14]: 62.4%
- growth [15]: 54.9%
- growth [16]: -10.5% (active)
- growth [17]: 30.8%
- growth [18]: 35.8%
- growth [19]: 95.4%

SMILES: COc1cccc2cc(-c3cc4ccccc4[nH]3)/c(=N\NC(=O)c3ccc(Cl)cc3)oc12
- growth [1]: 68.3%
- growth [2]: 33.8%
- growth [3]: 43%
- growth [4]: 28%
- growth [5]: 46.7%
- growth [6]: 17.3%
- growth [20]: 30.7%
- growth [8]: 16.6%
- growth [9]: 15.5%
- growth [10]: 25.7%
- growth [12]: 20.7%
- growth [13]: 49.2%
- growth [14]: 9.76% (active)
- growth [15]: 39.5%
- growth [16]: 26.3%
- growth [17]: 14.7%
- growth [18]: 77%
- growth [19]: 13.3%

SMILES: CCN(CC)c1cn(-c2ccc(S(N)(=O)=O)cc2)nn1
- growth [1]: 109%
- growth [2]: 105%
- growth [3]: 105%
- growth [4]: 91.8%
- growth [5]: 103%
- growth [6]: 106%
- growth [20]: 93.9%
- growth [8]: 106%
- growth [9]: 97.7%
- growth [10]: 97%
- growth [11]: 103%
- growth [12]: 102%
- growth [13]: 105%
- growth [14]: 101%
- growth [15]: 113%
- growth [16]: 113%
- growth [17]: 110%
- growth [18]: 98.3%
- growth [19]: 109%

SMILES: O=C(Nc1ccc(Br)cc1)Nc1nc2ccc([N+](=O)[O-])cc2s1
- growth [1]: -22.7% (active)
- growth [2]: 9.52% (active)
- growth [3]: 4.21% (active)
- growth [4]: 5.94% (active)
- growth [5]: -2.48% (active)
- growth [6]: 3.61% (active)
- growth [20]: -2.25% (active)
- growth [9]: 3.2% (active)
- growth [10]: -27.9% (active)
- growth [11]: -35% (active)
- growth [12]: 8.82% (active)
- growth [13]: 19.4%
- growth [14]: -10.6% (active)
- growth [15]: -5.7% (active)
- growth [16]: 21.8%
- growth [17]: -5.56% (active)
- growth [18]: -3.63% (active)
- growth [19]: 3.27% (active)

SMILES: C=CCn1c(SCC(=O)Nc2ccc(C(=O)/C=C/c3cc(OC)c(OC)c(OC)c3)cc2)nnc1-c1c[nH]c2ccccc12
- growth [1]: 101%
- growth [2]: 73.7%
- growth [3]: 34.1%
- growth [4]: 43.5%
- growth [5]: 144%
- growth [6]: 52.2%
- growth [7]: 44%
- growth [8]: 5.4% (active)
- growth [9]: 2.78% (active)
- growth [10]: 1.35% (active)
- growth [11]: -35.2% (active)
- growth [12]: 37.8%
- growth [13]: 32.1%
- growth [14]: 59.4%
- growth [15]: 75.3%
- growth [16]: -26% (active)
- growth [17]: 6.15% (active)
- growth [18]: 38.8%
- growth [19]: 88.9%

SMILES: COc1ccc(S(=O)(=O)NCCCNc2nccc(-c3[nH]c(-c4ccccc4)nc3-c3ccc(Cl)c(O)c3)n2)cc1
- growth [1]: 15.4%
- growth [2]: 113%
- growth [3]: 84.2%
- growth [4]: 116%
- growth [5]: 126%
- growth [6]: 96.2%
- growth [20]: 102%
- growth [8]: 40.3%
- growth [9]: 51.2%
- growth [10]: 61.9%
- growth [11]: 49.8%
- growth [12]: 67%
- growth [13]: 104%
- growth [14]: 101%
- growth [15]: 112%
- growth [16]: 93.6%
- growth [17]: 71.8%
- growth [18]: 112%
- growth [19]: 103%

SMILES: O=S(=O)(Nc1cccc2ccccc12)c1ccc(-c2cnc(C3CC3)o2)cc1
- growth [1]: 72.3%
- growth [2]: 43.1%
- growth [3]: 34.3%
- growth [4]: 43.5%
- growth [5]: 92.6%
- growth [6]: 36.9%
- growth [20]: 29.9%
- growth [9]: 21.8%
- growth [11]: 14.4%
- growth [12]: 28.5%
- growth [13]: 42.6%
- growth [15]: 71.3%
- growth [16]: 23.4%
- growth [17]: 7.12% (active)
- growth [18]: 39.1%
- growth [19]: 7.22% (active)

SMILES: O=S(=O)(Nc1ccc(I)cc1Cl)c1ccc(-c2cnc(C3CC3)o2)cc1
- growth [1]: 71.6%
- growth [2]: 54.2%
- growth [3]: 42.5%
- growth [4]: 50.9%
- growth [5]: 89.3%
- growth [6]: 49.2%
- growth [20]: 39.1%
- growth [8]: 25.2%
- growth [9]: 45%
- growth [10]: 34.5%
- growth [12]: 62.2%
- growth [13]: 75.4%
- growth [14]: 67%
- growth [15]: 57.8%
- growth [16]: 43.2%
- growth [17]: -10.4% (active)
- growth [18]: 17.3%
- growth [19]: 28.1%

SMILES: O=C(c1ccc(O)c(C(=O)N2Cc3ccc(OCCC[P+](c4ccccc4)(c4ccccc4)c4ccccc4)cc3C2)c1)N1Cc2cccc(F)c2C1
- growth [1]: 65.2%
- growth [2]: 70.3%
- growth [3]: 88.6%
- growth [4]: 80.6%
- growth [5]: 100%
- growth [6]: 101%
- growth [20]: 93.1%
- growth [9]: 108%
- growth [10]: 54.5%
- growth [11]: 31.8%
- growth [12]: 77.5%
- growth [13]: 102%
- growth [14]: 91.4%
- growth [15]: 114%
- growth [16]: 43.8%
- growth [18]: 72.4%
- growth [19]: 108%

SMILES: O=C(Nc1cccc(Cl)c1)Nc1nc2ccc([N+](=O)[O-])cc2o1
- growth [1]: 3.62% (active)
- growth [2]: 16.7%
- growth [3]: 16.8%
- growth [4]: 24%
- growth [5]: 8.49% (active)
- growth [6]: 23%
- growth [20]: 15.8%
- growth [8]: 10.5%
- growth [9]: 9.15% (active)
- growth [10]: 50.8%
- growth [12]: 6.36% (active)
- growth [13]: 47.7%
- growth [14]: -3.53% (active)
- growth [15]: 12.9%
- growth [16]: 20.8%
- growth [17]: -13.9% (active)
- growth [18]: 36.4%
- growth [19]: 10.4%

SMILES: C[C@@H](Nc1c(C#N)cnc2ccc(-c3cnc(Cl)c(NS(C)(=O)=O)c3)cc12)c1ccccc1
- growth [1]: -29.4% (active)
- growth [2]: -9.44% (active)
- growth [3]: 9.48% (active)
- growth [4]: 4.15% (active)
- growth [5]: -17.9% (active)
- growth [6]: 8.09% (active)
- growth [20]: -18.4% (active)
- growth [9]: -35.6% (active)
- growth [10]: -14.1% (active)
- growth [11]: -34.9% (active)
- growth [12]: 16.3%
- growth [13]: 4.76% (active)
- growth [14]: 0.536% (active)
- growth [15]: -7.04% (active)
- growth [16]: -30.4% (active)
- growth [17]: 4.33% (active)
- growth [18]: -15.9% (active)
- growth [19]: 31.5%

SMILES: CNC1CCc2c(sc(NC(=O)c3ccc(C(C)(C)C)cc3)c2C(N)=O)C1 (stereo not drawn)
- growth [1]: 72.8%
- growth [2]: 54.6%
- growth [3]: 69.2%
- growth [4]: 79.5%
- growth [5]: 101%
- growth [6]: 37%
- growth [20]: 42.4%
- growth [8]: 11.5%
- growth [9]: 0.786% (active)
- growth [10]: 2.87% (active)
- growth [11]: -5.86% (active)
- growth [12]: 74.6%
- growth [13]: 67%
- growth [14]: 81.4%
- growth [15]: 90.6%
- growth [16]: 65.8%
- growth [17]: 61.3%
- growth [18]: 57.3%
- growth [19]: 78.2%

SMILES: Nc1ncc(-c2ccc3ncnc(N4CCc5cc(F)c(F)cc54)c3c2)cn1
- growth [1]: 33.2%
- growth [2]: 18.7%
- growth [3]: 25.1%
- growth [4]: 8.51% (active)
- growth [5]: -2.82% (active)
- growth [6]: 19.5%
- growth [20]: 15.3%
- growth [8]: 24.2%
- growth [9]: 8.56% (active)
- growth [10]: 23.9%
- growth [11]: 4.99% (active)
- growth [12]: 33.3%
- growth [13]: 38.1%
- growth [14]: 43.9%
- growth [15]: 9.09% (active)
- growth [16]: -6.07% (active)
- growth [17]: 26.3%
- growth [18]: -15.4% (active)
- growth [19]: 35.8%

SMILES: O=C(CN1CCN(c2cc(=O)n(-c3ccccc3)c3ccccc23)CC1)Nc1nc(-c2ccccc2)cs1
- growth [1]: 88.9%
- growth [2]: 45.5%
- growth [3]: 82.1%
- growth [4]: 41.6%
- growth [5]: 97.7%
- growth [6]: 63.8%
- growth [20]: 61.4%
- growth [8]: 39.6%
- growth [9]: 17.8%
- growth [10]: 51.3%
- growth [11]: 46.2%
- growth [12]: 69.8%
- growth [13]: 94.1%
- growth [14]: 23.3%
- growth [15]: 70.7%
- growth [16]: 67.5%
- growth [17]: 72.5%
- growth [18]: 82.9%
- growth [19]: 62.7%
